Among all 300,000 compounds or so, about 37,000 (12%) were called active. Shown is part of a subset that was picked to be rich in actives. A number with no mark means an inactive call. Rule as the data show it: active = max response mostly above about 13% (no sharp cut-off); inactive = mostly below about 14%.
Experiment: Cycloheximide Counterscreen for Small Molecule Inhibitors of Shiga Toxin; also: read at 38.3 µM for the half of the compounds with a filed dose; 0% is about no effect
Conditions: cell reporter, cycloheximide protein synthesis inhibition counterscreen; hits give high values
In the case of `Clc1cccc(-c2nc3nc4ccccc4nc3n2Cc2ccco2)c1`, the max response is reported as 31.5% (active).
In the case of `O=C(Nc1cccnc1Cl)c1cc(-c2cccc(Cl)c2)on1`, the max response is reported as -5.45%.
`Fc1ccccc1CCNc1nnnn1-c1ccccc1` showed a max response of 0.858%.
With `COCCCN1C(=O)c2ccc(C(=O)OCC(=O)NCc3ccccc3OC)cc2C1=O` the max response was -6.08%.
In the case of `O=C(Nc1ccccc1)c1ccc2c(c1)OCO2`, the max response is reported as 29% (active).
`CC(=O)N(c1ccc2oc(=O)sc2c1)S(=O)(=O)c1ccc(C)cc1` showed a max response of -5.66%.
In the case of `COC(=O)c1cccc(N(CC(=O)NCC2CCCO2)C(=O)CCC(=O)Nc2cc(C)on2)c1` (stereo unspecified), the max response is reported as -2.44%.
`O=C(c1ccncc1)N1CCN(c2ccc3ccccc3n2)CC1` showed a max response of 8.94%.
Work on `COc1ccccc1-n1c(SCC(=O)Nc2cccc(C(=O)O)c2)nnc1-c1ccccc1O` yielded a max response of 0.473%.
`CCOc1ccc(NC(=O)Nc2ccc(N(C)C(C)=O)cc2)cc1` gave a max response of -1.58%.
`Cc1ccc(Cn2c(SCC(=O)N/N=C/c3ccccc3OCC(=O)O)nc3ccccc32)cc1` showed a max response of 3.56%.
`COCCCNC(NC(=O)c1ccc(OC)cc1)C(Cl)(Cl)Cl` (stereo unspecified) gave a max response of -1.44%.
With `COc1cccc(Nc2nnc(SCC(=O)N3CC(C)OC(C)C3)s2)c1` (stereo unspecified) the max response was 6%.
`CN(C)C(=O)Cn1c(=O)n(S(=O)(=O)c2ccccc2)c2ccccc21` gave a max response of -2.7%.
Work on `NS(=O)(=O)c1ccc(NC(=O)COC(=O)CCc2c[nH]c3ccccc23)cc1` yielded a max response of -3.16%.
Molecule `CCOC(=O)[C@@H]1[C@H]2COc3cc(OC)ccc3[C@@H]2N2C(=O)N(c3cccc(C)c3)C(=O)[C@@]12C` has a max response of -1.45%.
Molecule `COc1cc(/C=N/NC(=O)c2cccnc2)ccc1OC(=O)c1cccc(Br)c1` has a max response of -6.4%.
With `Cc1ccnc(NC(=O)c2ccc(Cl)c([N+](=O)[O-])c2)c1` the max response was 28.9% (active).
With `Cc1ccc(C)c(NC2=NCC(=O)N2c2ccc3c(c2)OCCO3)c1` the max response was 17.5% (active).
Molecule `CCOC(=O)N1CCN(C(=O)CNC(=O)Cc2ccc(Cl)cc2)CC1` has a max response of -1.82%.
Molecule `O=C(NCc1cccnc1)c1ccccc1NC(=O)c1c(F)cccc1F` has a max response of 7.34%.
`COC1=C/C(=C/c2c(N)n3nc(CC(=O)N4CCOCC4)sc3nc2=O)C=CC1=O` gave a max response of 21.2%.
Work on `Cc1ccc(S(=O)(=O)N2CCN(C(=O)N3CCOCC3)CC2)c(C)c1` yielded a max response of -0.587%.
`Cc1ccc(NC(=S)NCc2ccccc2Cl)c(C)c1` showed a max response of 10.7%.
Molecule `CCOc1cc(/C=C2/N=C(c3ccc(C(C)(C)C)cc3)OC2=O)cc(Cl)c1OS(C)(=O)=O` has a max response of -4.6%.
For `CCN(CC)S(=O)(=O)c1ccc(N2CCN(C)CC2)c(NC(=O)Nc2ccccc2F)c1`, the max response was -3.4%.
Molecule `COc1cccc(NC(=O)NCCN2CCCCC2)c1` has a max response of 0.722%.
Work on `CC(=O)Oc1c(C(=O)c2nnc(C)o2)c(=O)n(Cc2ccccc2)c2ccccc12` yielded a max response of -0.619%.
Molecule `COc1cc(OC)c(C(=S)N2CCCC2)cc1OC` has a max response of -2.47%.
For `COc1ccc2cc(C(=O)O)n(CC(=O)c3ccccc3)c2c1`, the max response was -1.7%.
For `O.O.O.O=S(=O)([O-])OC[C@H]1O[C@@H](O[C@]2(COS(=O)(=O)[O-])O[C@H](OS(=O)(=O)[O-])[C@@H](OS(=O)(=O)[O-])[C@@H]2OS(=O)(=O)[O-])[C@H](OS(=O)(=O)[O-])[C@@H](OS(=O)(=O)[O-])[C@@H]1OS(=O)(=O)[O-].[Al]`, the max response was -3.55%.
With `COc1ccc(-c2csc(Cc3nc(O)cs3)n2)cc1` the max response was 37.4% (active).
In the case of `CCCN(CCC)C(=O)C1c2ccccc2Oc2ccccc21`, the max response is reported as 3.35%.
Work on `O=C(c1cccc(Cl)c1)N1CCN(Cc2ccccc2)CC1` yielded a max response of 1.6%.
In the case of `CCCc1nnc(NC(=O)c2cccs2)s1`, the max response is reported as 12.8% (active).
`CC(C(=O)NCCc1ccc(S(N)(=O)=O)cc1)N1C(=O)CC(C)(C)Sc2ccccc21` (stereo unspecified) gave a max response of -1.15%.
With `Cc1cc(C(=O)CSc2nc(N)cc(=O)[nH]2)c(C)n1CCc1ccc(Cl)cc1` the max response was 4.99%.
Work on `C/C(=N\NC(N)=S)c1cccnc1` yielded a max response of -2.63%.
With `CSc1nnc(-c2ccc(C(F)(F)F)cn2)o1` the max response was 15.3% (active).
`CC(C)(C)c1ccc(C(=O)NCCn2c(N)c(C#N)c3nc4ccccc4nc32)cc1` gave a max response of -4.74%.
For `Cc1ccc(C2CC2C(=O)NN)cc1` (stereo unspecified), the max response was 4.7%.
Molecule `Cc1c(Cl)c([N+](=O)[O-])nn1CCCC(=O)NC(C)c1ccccc1` (stereo unspecified) has a max response of 0.248%.
For `O=C(CSc1ncnc2c1oc1ccccc12)NC1CCCC1`, the max response was 13.3% (active).
For `COc1cnc(-c2ccccn2)nc1Oc1ccc(C(C)(C)C)cc1`, the max response was 4.47%.
In the case of `Cc1ccc2nc(S(=O)(=O)O)[nH]c2c1`, the max response is reported as -7.91%.
Work on `COc1ccccc1C(=O)N(C1=NC(C)CS1)c1ccc(Cl)cc1` (stereo unspecified) yielded a max response of -1.66%.
For `CCOc1ccc(C(=O)Nc2ccc(CN3CCOCC3)cc2)cc1Cl`, the max response was 6.5%.
With `FC(F)(F)c1cccc(N/N=C/c2ccccc2)c1` the max response was 41.1% (active).
`Cc1c(C)c(C)c(S(=O)(=O)N2CCC3(CC2)OCCO3)c(C)c1C` showed a max response of -1.61%.
In the case of `Cc1cc2nc(SCCN3CCOCC3)[nH]c2cc1C`, the max response is reported as 32.3% (active).
For `COc1cc(OC)cc(C(=O)Nc2ccc(-c3nc4ccccc4o3)c(O)c2)c1`, the max response was 24.8% (active).
For `O=C(NCCc1ccccn1)c1ccc(COc2ccccc2)o1`, the max response was 28.1% (active).
In the case of `Cc1cc(C)cc(OCC(=O)NNC(=O)c2cc3ccccc3oc2=O)c1`, the max response is reported as 24.7% (active).
`CCNS(=O)(=O)c1ccc(NC(=O)c2cncc(Br)c2)cc1` gave a max response of -2.2%.
`Cc1cc(Cl)ccc1C(=O)C1CCCN(C(=O)c2nonc2C)C1` (stereo unspecified) showed a max response of -0.841%.
In the case of `Cc1nn(C)cc1CNC(=O)Nc1ccc(Cl)cc1`, the max response is reported as 21.8% (active).
With `CC(C)(C)c1csc(NC2=NS(=O)(=O)c3ccccc32)n1` the max response was 26.2% (active).
`Cc1ccc2c(c1)C(c1ccccc1)N(C(=O)c1ccc(F)cc1)CC(=O)N2` (stereo unspecified) showed a max response of -3.35%.
`Cc1c(CC(=O)N2CCN(C(=O)C3COc4ccccc4O3)CC2)c(=O)oc2c(O)c(O)ccc12` (stereo unspecified) showed a max response of -3.9%.
For `Cc1ccc(N(Cc2ccc(C(=O)Nc3ccccc3C(=O)NCc3ccco3)cc2)S(C)(=O)=O)cc1C`, the max response was -1.16%.
In the case of `COc1ccc(NC(=O)CN2C(=O)COc3ccc(S(=O)(=O)N4CCOCC4)cc32)cc1`, the max response is reported as -5.3%.
For `Cc1ccc(CNC(=O)c2c(-c3ccccc3)noc2C)cc1`, the max response was -2.32%.
`Cc1cccc(NC(=O)N2CCCCCC2)c1C` showed a max response of 8.83%.
In the case of `O=C(C[C@H]1C(=O)N(c2ccc(F)c(F)c2)C[C@@H]1Cc1ccccc1)Nc1ccccc1`, the max response is reported as 2.14%.
Work on `NC(N)=Nc1nc(-c2ccccc2)c2cc(Cl)ccc2n1` yielded a max response of -10.2%.
`CCN(Cc1ccccc1)C(=O)CN1C(=S)NC(C)(C)CC1C` (stereo unspecified) gave a max response of -3.52%.
With `Nc1nonc1-n1nnc(C(=O)N/N=C/C2CCCCC2)c1-c1ccccc1` the max response was -3.53%.
For `CC(C)c1cc(C(=O)O)n[nH]1`, the max response was 10.8%.
Work on `CCCCN(CCCC)CC(O)Cn1c2ccccc2c(=O)c2ccccc21` (stereo unspecified) yielded a max response of 1.42%.
In the case of `O=C(O)Cn1c(Cc2ccccc2)nc2ccccc21`, the max response is reported as 1.69%.
In the case of `O=C(NCC1CCCO1)C1CCN(C2CCN(C(=O)C3CCCCC3)CC2)CC1` (stereo unspecified), the max response is reported as -2.3%.
For `Cc1ccc(S(=O)(=O)Nc2nc(N)n(-c3ccccc3)n2)cc1`, the max response was -2.82%.
Molecule `Nc1nc(SC23CC4CC(CC(C4)C2)C3)ns1` has a max response of -2.92%.
In the case of `Cc1ccc2nc(-c3ccccn3)cc(C(=O)Nc3ccc4c(c3)OCO4)c2c1`, the max response is reported as 20.8%.
`Cc1cccc(C)c1OCCN1CCOCC1` showed a max response of 0.405%.
With `CCC1SC2=NCCN2C1(O)c1ccc(Cl)cc1` (stereo unspecified) the max response was -0.782%.
In the case of `Cc1cc(C)nc(N/N=C/c2ccncc2)n1`, the max response is reported as 0.636%.
In the case of `Cc1cc2oc(=O)cc(-c3ccccc3)c2c(C)c1-c1ccc(OC(F)(F)F)cc1`, the max response is reported as 17.1%.
For `Cc1nc(NC(=O)c2ccc3c(c2)OCCO3)ccc1Br`, the max response was 57.9% (active).
Work on `O=C(CSc1nc2ccccc2o1)N1CCN(c2ccc(Cl)cc2)CC1` yielded a max response of 3.68%.
Molecule `CN(Cc1ccccc1)C(=O)COC(=O)c1ccccc1Nc1ccccc1` has a max response of -1.45%.
For `O=C(O)c1ccc(NC(=O)c2cn(-c3ccccc3)nc2-c2ccc(Cl)cc2)cc1`, the max response was 10.4%.
`CCOc1cc(C(=S)N2CCOCC2)ccc1OS(=O)(=O)c1ccc(Br)cc1` gave a max response of -1.79%.
For `Cc1ccc(S(=O)(=O)NC(=O)c2cccc(C)c2)cc1`, the max response was 13.6%.
For `CCCCc1nc2cc(C(=O)NCCc3cnn(C)c3)ccc2o1`, the max response was 38.8% (active).
In the case of `COc1ccc(C(=O)NNC(=S)NC(=O)c2ccccc2)cc1`, the max response is reported as 8.67%.
With `O=C(CCCC(=O)N1CCN(c2cccc(Cl)c2)CC1)c1ccccc1` the max response was 19.7% (active).
With `CCCCOP(=O)(c1ccc(N(C)C)cc1)C(O)c1cc(OC)ccc1OC` (stereo unspecified) the max response was -3.9%.
`Cc1csc2ncc(C(=O)N(Cc3ccccc3)c3ccccn3)c(=O)n12` showed a max response of -6.72%.
For `CCCCN(C)CCNC(=O)C1CCCN(S(=O)(=O)c2cccc3nsnc23)C1` (stereo unspecified), the max response was -7.69%.
For `Cc1ccc(C(=O)NNC2=Nc3cc([N+](=O)[O-])ccc3OC2)cc1`, the max response was 20.2% (active).
For `O=C(Nc1ccc(F)c([N+](=O)[O-])c1)C1CC(=O)N(Cc2ccccc2)C1` (stereo unspecified), the max response was -3.3%.
In the case of `CCOC(=O)N1CCN(C(=S)Nc2ccc(C)cc2C)CC1`, the max response is reported as -5.54%.
In the case of `Cc1ccnc(NC(=O)CCNS(=O)(=O)c2ccc(C)c(C)c2)c1`, the max response is reported as 47.8% (active).
Molecule `COC(=O)c1ccc(/C=N\n2c(C)nnc2C)cc1` has a max response of -2.39%.
Molecule `C=CCn1c(SCCOc2ccc(OC)cc2)nnc1C(NC(=O)c1ccc(OC)cc1)C(C)C` (stereo unspecified) has a max response of -2.43%.
